Compounds with a hit are over-represented: about 14% of the library has one in this group of screens.
Giardia FBPA inh – blocks Giardia fructose-bisphosphate aldolase activity. purified Giardia FBPA. Potency, µM (doses to about 59.6 µM), for inactives: at the top dose activity, negative = inhibition, usual class: inhibitors. actives 0.71% (n = 290,000); note: potency is the fitted concentration of half-maximal effect; nearly all actives have a fitted effect of over 55% in size
Target sequence (A8B2U2 whole entry, looked up): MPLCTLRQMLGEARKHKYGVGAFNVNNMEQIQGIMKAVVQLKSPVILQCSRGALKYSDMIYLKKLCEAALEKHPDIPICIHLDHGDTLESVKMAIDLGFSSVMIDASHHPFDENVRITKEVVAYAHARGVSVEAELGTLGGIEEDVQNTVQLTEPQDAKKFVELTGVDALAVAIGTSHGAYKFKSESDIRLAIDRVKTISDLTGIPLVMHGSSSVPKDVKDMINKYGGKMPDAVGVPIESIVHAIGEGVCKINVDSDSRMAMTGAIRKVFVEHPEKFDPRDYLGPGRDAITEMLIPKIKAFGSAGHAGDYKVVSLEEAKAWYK
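40 nM FBPA preincubated 10 min at RT with compound (up to 57.5 uM final), then substrate plus GAPDH/TPI/NAD/arsenate coupling and diaphorase/resazurin added. Fluorescence read after 20 min at RT, 525/598 nm.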
Pf growth 48h – P. falciparum growth inhibition at 48 hours (one generation) | P. falciparum luciferase growth in erythrocytes, 48 h | Potency, µM (highest dose often 28.7 µM), for inactives: top-dose activity change, negative = inhibition, hits mostly inhibitors | actives 5.9% (n = 310,000) | AID 504832; note: potency is the fitted concentration of half-maximal effect
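Luciferase-expressing P. falciparum in infected erythrocytes (2% hematocrit, 0.1% parasitemia final) in RPMI 1640/0.5% Albumax were exposed to compound for 48 hours at 37 C, 5% CO2; growth read as luminescence.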
Pf growth 96h – P. falciparum growth inhibition at 96 hours. P. falciparum luciferase reporter growth, 96 h. Potency, µM (top dose mostly 28.7 µM), for inactives: top-dose activity change, negative = inhibition, usual class: inhibitors. actives 6.9% (n = 320,000); note: potency is the fitted concentration of half-maximal effect
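Plates of compound plus infected erythrocytes (2% hematocrit, 0.05% parasitemia final) incubate 96 hours, 37 C, 5% CO2. Detection reagent added; reduced luminescence from the parasites' luciferase reporter flags inhibition.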
HCMV inh – blocks human cytomegalovirus replication; HFF cells, HCMV-luciferase reporter, 72 h; stronger effect = lower value; activity change, negative = inhibition, % at 57.5 µM; actives 4.5% (n = 410,000); AID 1259415; in the data active = activity change below about -60%; inconclusive = no clear call, values can overlap the other calls; inactive = above about -39%
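Human foreskin fibroblasts infected with luciferase-reporter HCMV at MOI 1 PFU/cell, compounds at two doses. Luciferase measured 72 h post infection; normalized to buffer-only basal and Salinomycin (10uM) controls.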
Sm TGR block – S. mansoni TGR enzyme inhibition. Q962Y6. purified TGR, DTNB reduction, TNB absorbance 405 nm. Potency, µM (titrated, usually from 114 µM), without a hit: at the highest dose activity change, negative = inhibition, hits mostly inhibitors. actives 3% (n = 360,000); note: potency is the fitted concentration of half-maximal effect; nearly all actives have a fitted effect of over 60% in size
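Kinetic colorimetric format: TGR-catalysed, NADPH-driven DTNB reduction monitored via TNB absorbance. Enzyme dispensed at 20 nM; compound exposure 15 min at room temperature before reaction start.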
* = called active by the depositor; ? = inconclusive; . = no result given; [ ] = another dose, or the depositor's remark. Unless noted, calls come from the whole dose curve; as a rule, active = well fitted curve in the direction sought with a large enough effect; inconclusive = small, poorly fitted or top-dose-only effect, or another doubt; inactive = no such curve, though single readings can be large; an effect the other way counts as inactive or inconclusive. % is set by controls: 0 for no effect and ±100 for the full control effect.

SMILES	Giardia FBPA inh	Pf growth 48h	Pf growth 96h	HCMV inh	Sm TGR block
CC(C)c1ccc(NC(=O)CSC2=Nc3ccccc3C3=NC(CC(=O)NCc4ccc(F)cc4)C(=O)N23)cc1 (centres undefined)	.	.	.	-11.9	-6.2%
Nc1nc(Nc2ccccc2)sc1C(=O)c1ccccc1	9.9%	-16.8%	6.1%	-88.3*	-7.9%
COc1cccc(C2CC(c3ccc(NS(C)(=O)=O)cc3)=NN2C(=O)c2ccccc2)c1OC (centres undefined)	-5.6%	?	-75.6%	-10.1	-0.9%
CC1=C(C(=O)N2CCOCC2)CC(CC(=O)NC(c2ccccc2)c2ccccc2)C(=O)N1Cc1ccc(F)cc1 (centres undefined)	.	.	.	-9.7	.
CCN(CC(=O)NCc1ccc(Cl)cc1)C(=O)/C=C/c1ccco1	-1.9%	4.0%	0.0%	90.2	25.1µM*
CC(C)=CCN1CCN(CC#Cc2ccccc2)CC1CCO (centres undefined)	15.1%	?	42.1%	?	-23.7%
O=C1CN(S(=O)(=O)c2ccc([N+](=O)[O-])cc2)CC(=O)N1	-7.1%	40.7%	11.7µM*	0.0	?
Cc1ccc(C(=O)N[C@@H](C)CN2C3=NC[C@H](Cc4ccccc4)N3C[C@H]2Cc2ccc(O)cc2)cc1Br	-8.1%	2.08µM*	1.31µM*	.	?
C[C@H]1Cc2c(COc3ccccc3)nc3c(c2CO1)CN(C(=O)C1CC1)CC3	3.3%[12.9 µM]	.	.	.	.
CC[C@H](C)[C@H](NC(=O)CNC(=O)[C@H](CCCNC(=N)N)NC(=O)[C@H](CO)NC(=O)[C@H](C)NC(=O)[C@H](Cc1ccc(O)cc1)NC(=O)[C@H](Cc1c[nH]c2ccccc12)NC(=O)[C@H](C)NC(=O)[C@@H]1CCCN1C(=O)[C@H](CC(N)=O)NC(=O)[C@@H](NC(=O)[C@H](CC(=O)O)NC(=O)[C@@H]1CCCN1C(=O)[C@@H](NC(=O)[C@H](CCCNC(=N)N)NC(=O)[C@@H](NC(=O)[C@H](CCC(=O)O)NC(=O)[C@H](CCSC)NC(=O)[C@H](CO)NC(=O)[C@H](Cc1cnc[nH]1)NC(=O)[C@H](CCCNC(=N)N)NC(=O)[C@H](Cc1cnc[nH]1)NC(=O)[C@@H](NC(=O)[C@H](CCCNC(=N)N)NC(=O)[C@@H](N)CO)[C@@H](C)O)[C@@H](C)CC)[C@@H](C)O)[C@@H](C)CC)C(=O)N[C@@H](CCCNC(=N)N)C(=O)N1CCC[C@H]1C(=O)N[C@H](C(=O)NCC(=O)N[C@@H](CCCNC(=N)N)C(=O)N[C@@H](Cc1ccccc1)C(N)=O)C(C)C	2.9%	.	.	.	.
C=CCN1C(=O)C(O)(CC(=O)c2ccco2)c2cc(Br)ccc21 (centres undefined)	-0.6%	-1.3%	26.3%	-81.8*	-10.4%
O=C(CCc1ccccc1)NNC(=O)c1ccncc1	.	.	.	8.0	.
CCCN1C(=O)/C(=C/c2cc(C)n(C)c2C)SC1=Nc1ccc(OC)cc1	-13.2%	?	13.1µM*	-2.1	-24.3%
CC(C)NC1=C(Cl)C(=O)c2ccccc2C1=O	?	.	0.928µM*	?	28.2µM*
CCCC(=O)N1CCN(c2ccc(NC(=O)c3ccc([N+](=O)[O-])o3)cc2)CC1	-16.4%	16.5µM*	114.2%	-96.2*	?
O=C(CCSCc1cccc(Cl)c1)NCc1ccccc1Cl	.	.	.	-9.2	3.6%
COc1cc(/C=C/[N+](=O)[O-])ccc1OC(=O)c1cc2ccccc2oc1=O	?	?	11.6%	-72.3*	?
COc1ccc(Nc2ncc3c(n2)CCN(Cc2ccc(Br)s2)C3)c(OC)c1	.	.	.	-0.2	-6.0%
O=C(O)CCSc1nc(C(F)(F)F)cc(=O)n1-c1ccccc1	11.5%	15.5%	15.6%	-22.9	-4.9%
COc1ccc2[nH]c3nc(SCC(=O)Nc4cccc(NC(C)=O)c4)nnc3c2c1	-19.7%	13.8%	?	44.4	7.5%
COc1ccccc1-c1cc(C(F)(F)F)nc(S(=O)(=O)CCCC(=O)Nc2cc(C)on2)n1	-3.4%	-9.0%	1.85µM*	-96.0*	4.0%
CCO[C@@H]1OC(C(=O)NCc2ccccc2)=C[C@H](c2csc3ccccc23)[C@H]1CCCO	-14.9%	?	10.4µM*	-0.8	-2.5%
CCCCN(CCCC)Cc1cc(=O)oc2cc(C)c(Cl)cc12	.	.	.	10.0	.
CCC(=O)N1CCc2cc(Br)cc(S(=O)(=O)NCCCN(C)Cc3ccccc3)c21	0.5%	?	?	-67.3*	0.8%
CCC(=O)Nc1cccc2cccnc12	-5.5%	7.3%	18.4%	8.2	.
SMILES	Giardia FBPA inh	Pf growth 48h	Pf growth 96h	HCMV inh	Sm TGR block
N#Cc1cccnc1N1CCN(C(c2ccnc3ccccc23)c2nnnn2-c2ccc3c(c2)OCCO3)CC1 (centres undefined)	.	.	.	-2.1	.
COc1ccc(S(=O)(=O)N(C)C[C@H]2Oc3c(NS(=O)(=O)c4cn(C)cn4)cccc3C(=O)N([C@H](C)CO)C[C@@H]2C)cc1	.	.	.	-18.1	.
CCN(CC)S(=O)(=O)c1ccc2nc(SC)sc2c1	6.1%	?	.	85.1	0.3%
O=[N+]([O-])c1cc(/C=N/O)ccc1SCc1ccccc1	1.2%	30.5%	0.4%	-65.7*	8.2%
CC(=O)N1N=C(c2ccccc2)CC1c1ccccc1 (centres undefined)	11.3%	3.2%	?	38.6	9.3%
CNc1ncnc2c1ncn2[C@H]1C[C@H](OP(=O)(O)O)[C@@H](COP(=O)(O)O)O1	1.9%	.	.	.	.
CCCOc1ccc(/C=C/C(=O)Nc2ccc([N+](=O)[O-])cc2C)cc1OC	4.8%	?	131.1%	-96.2*	2.0%
O=C(NC(c1ccccc1)c1cc(Cl)c2cccnc2c1O)c1cccnc1 (centres undefined)	?	0.657µM*	9.5%	-99.9*	-3.0%
O=C(CSc1ccc(-c2ccco2)nn1)N1CCCC1	-14.3%	13.3%	-12.0%	9.0	17.8µM*
CN(C(=S)Nc1ccc(SC(F)F)cc1)C(c1ccccc1)c1ccccc1	3.3%	9.28µM*	?	-72.5*	-26.3%
CC1CCCN(S(=O)(=O)c2ccc(C(=O)NC(C)c3ccccc3)cc2)C1 (centres undefined)	.	?	1.9%	-9.7	-1.0%
COc1ccc(NC(=O)CSc2oc(-c3ccc(F)cc3)nc2S(=O)(=O)c2ccc(C)cc2)c(OC)c1	.	.	.	-8.3	44.7µM*
CCC[C@H]1[C@H](N(C)Cc2cccs2)CC[C@@]23CCCN2C(=O)CCC[C@@H]13	.	.	.	-4.9	.
COc1ccc(N2C3=C(CC4=C2CC(C)(C)CC4=O)C(=O)CC(C)(C)C3)cc1	?	9.28µM*	13.1µM*	-98.8*	?
CCOc1ccc(NC(=O)CSc2nc(NS(=O)(=O)c3ccc(C)cc3)cc(=O)[nH]2)cc1	9.2%	-10.2%	94.1%	-31.2	3.0%
O=C1COc2ccc(C(=O)COC(=O)/C=C/c3ccco3)cc2N1	.	?	?	.	12.6µM*
COc1ccccc1-c1cc(C(F)(F)F)nc(N2CCCC2)n1	0.5%	9.6%	0.0%	-1.4	2.7%
CC1(C)Oc2ccc3ccc(=O)oc3c2-c2cn[nH]c21	-17.4%	?	9.28µM*	-80.9*	3.2%
c1ccc2c(c1)CCN(Cc1nnnn1Cc1ccc3c(c1)OCO3)C2	-9.5%	-12.1%	7.0%	-17.4	-23.8%
CC(C)c1nn2c(=O)cc(COC(=O)CNC(=O)c3ccccc3)nc2s1	.	.	.	14.4	-4.1%
CC1(C(=O)Nc2ccc3c(c2)OCCO3)CSCC(=O)N1CC(F)(F)F (centres undefined)	.	.	.	8.2	.
COc1ccc(NC(=S)N2CCC(NC(=O)c3ccc(F)cc3)CC2)cc1	2.8%	-20.2%	13.2%	13.5	-14.9%
O=C(CN1C(=O)/C(=C/c2ccccc2)SC1=S)NC1C=CS(=O)(=O)C1 (centres undefined)	.	28.0%	3.4%	?	0.3%
N#Cc1cccc(NC(=O)N2CCC3(CC2)CCN(C(=O)c2cnccn2)CC3)c1	6.2%	.	.	.	.

Screens (PubChem)
